# From PubChem BioAssay
# Where “and” joins values, the source holds several entries; their conditions need not be identical. Identical values can stand only once. Calls of active or inactive are those of the source.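 How the source made its calls, unless noted: active means compounds whose cell count with miR-34 switched on is under 0.7 times the count with it off; inactive means the rest.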
# Columns and labels:
# [1] = hESC survival regulators, cell-based (AID 493140; call rule not given here;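 further: cells exposed to compounds for four days before counting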); settings: human embryonic stem cell survival screen; stronger effect = higher value
# [2] = liver-stage malaria parasite growth inhibition, primary screen, cell-based, HepG2, luciferase luminescence, HepG2 viability (AID 624349; in the data active means parasite load remaining mostly below about 12%, no sharp cut-off; inactive means mostly above about 10%;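 further: 100% = mean of DMSO negative control wells on the same plate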); settings: P. berghei liver stage in HepG2, luciferase luminescence, concentration not given here; parasite load remaining: stronger effect = lower value; viability: measured here: HepG2 viability without parasites
# [3] = stimulators of nuclear beta-catenin in C2C12, primary screen, imaging, WNT3A-conditioned medium, mouse C2C12, NPC library (AID 1117326; in the data active means nuclear beta-catenin stimulation mostly above about 4.2%, no sharp cut-off; inactive means mostly below about 10%); settings: stronger effect = higher value
# [4] = stimulators of insulin release from INS-1E, primary screen, cell-based, 5 mM glucose, NPC library (AID 1117329;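 active means compound raises insulin release from rat beta cells at 5 mM glucose, no numeric limit stated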); settings: rat INS-1E insulin secretion, at 10 µM, stronger effect = higher value
# [5] = growth inhibition of GSK3B-pretreated HCT116 cells – cell-based, CellTiter-Glo, 0.2 to 20 µM (AID 1117336;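 active means compounds lowering colon cancer cell viability after pretreatment blocking the GSK3B kinase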); settings: HCT116 viability after GSK3B inhibitor, at 20 µM, stronger effect = higher value
# [6] = inhibition of endothelial tube formation, primary screen, imaging, VEGF stimulated, CD31 staining, tube area, NPC library (AID 1117340;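 active means compound that reduces growth-factor-driven endothelial tube area in a mixed cell culture, no cutoff stated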); settings: VEGF-stimulated ADSC/ECFC co-culture, at 10 µM, stronger effect = higher value
# [7] = glucagon-like peptide 1 release enhancers, primary assay, NCI-H716 cell line, NPC library (AID 1117341;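 active means compound raises GLP1 secretion from the human gut endocrine cells, with no numeric limit stated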); settings: NCI-H716 cells, at 10 µM, stronger effect = higher value
# [8] = HCT116 colon cancer cell growth inhibition, primary screen, CellTiter-Glo luminescence, NPC library (AID 1117342;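 active means compounds that lower survival of HCT116 colon cancer cells in the luminescence readout, no numeric limit stated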); settings: at 20 µM (top of the series)
# [9] = CellTiter-Glo luminescent readout of SW480 viability loss, NPC library primary (AID 1117343;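 active means compounds that lower viability of the colon cancer cells in the luminescence readout, with no numeric limit stated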); settings: CellTiter-Glo luminescence; at 20 µM (top of the series) unless noted
# [10] = decreased DLD-1 cellular survival, CellTiter-Glo luminescent readout, NPC compound collection, primary HTS (AID 1117346;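 active means compounds that lower survival of DLD-1 colon cancer cells in the luminescence readout, no cutoff given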); settings: DLD-1 viability, CellTiter-Glo luminescence; at 20 µM (top of the series)
# [11] = differential killing of epithelial or mesenchymal cells, primary screen, imaging, PC-3E GFP, TEM4-18 mCherry, co-culture (AID 1345086;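 active means compounds killing one labelled cell type while sparing the other, by normalised counts and ratio limits, not self-fluorescent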;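 on all read-outs here: cells exposed to compound for 72 h before imaging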;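 on red/green cell ratio (normalised): normalised mesenchymal count divided by normalised epithelial count so high means epithelial killing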); settings: imaging cell counts, at 1 µM; for red/green cell ratio (normalised): actives lie on both sides, counts scaled to control wells, 1 = unselective
# [12] = sensitizers of A549 cells to miR-34 induction, primary screen, imaging, A549 dox-inducible miR-34, nuclei and caspase counts (AID 1347080); settings: A549 miR-34 inducible, Hoechst nuclei count, 48 h
# [13] = survival rescue of mitochondrial mutant cells in low glucose, primary screen, MELAS cybrids, Rieske KO mouse fibroblasts, CellTiter-Glo (AID 1508586;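 active means mean z-score across replicates of 1.96 or higher in either the MELAS or the Rieske mutant cell line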;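 further: z relative to plate mean and SD of compound and empty wells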)
# [14] = biological target: NAD(+) hydrolase SARM1 (Homo sapiens) (UniProt Q6SZW1); test: SARM1 TIR NADase inhibitors, cell lysate, NAD-Glo luminescence (AID 1508614;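 active means compound whose remaining NAD level is above about 45 nM, limit read from the data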); settings: SAM-TIR HEK293T lysate NADase, at 1 µM, stronger effect = higher value
# Chain of NAD(+) hydrolase SARM1 (Homo sapiens) (Q6SZW1 whole entry, looked up): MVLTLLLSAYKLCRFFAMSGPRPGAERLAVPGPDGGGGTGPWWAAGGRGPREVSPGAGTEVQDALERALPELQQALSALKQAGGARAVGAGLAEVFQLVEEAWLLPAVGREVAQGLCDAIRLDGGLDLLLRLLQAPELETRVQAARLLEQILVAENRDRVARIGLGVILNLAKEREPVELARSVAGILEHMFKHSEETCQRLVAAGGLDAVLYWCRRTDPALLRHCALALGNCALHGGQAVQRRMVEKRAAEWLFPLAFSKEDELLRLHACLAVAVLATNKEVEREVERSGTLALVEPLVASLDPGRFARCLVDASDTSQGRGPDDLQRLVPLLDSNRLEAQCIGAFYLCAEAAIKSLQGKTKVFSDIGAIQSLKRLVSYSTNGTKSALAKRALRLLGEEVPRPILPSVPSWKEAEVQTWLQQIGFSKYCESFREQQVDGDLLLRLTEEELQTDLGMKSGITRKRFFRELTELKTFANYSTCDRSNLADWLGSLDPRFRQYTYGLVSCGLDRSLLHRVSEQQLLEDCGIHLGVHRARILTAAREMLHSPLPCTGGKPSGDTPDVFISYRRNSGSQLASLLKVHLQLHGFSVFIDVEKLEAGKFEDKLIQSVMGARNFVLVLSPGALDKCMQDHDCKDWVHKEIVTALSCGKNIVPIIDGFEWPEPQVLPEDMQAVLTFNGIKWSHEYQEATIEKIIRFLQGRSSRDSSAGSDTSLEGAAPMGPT
# [15] = LFS_MB_P medulloblastoma growth inhibition, cell-based, chromothripsis tumors, cisplatin or BGB combos (AID 1671449; in the data active means inhibition above about 80%;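 further: cells exposed for 96 hours; 0% = vehicle DMSO and 100% = killing by high DMSO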); settings: LFS_MB_P medulloblastoma cells
# [16] = HDN33 neuroblastoma growth inhibition, cell-based, chromothripsis tumors, cisplatin or BGB combos (AID 1671450; in the data active means inhibition above about 80%;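 further: cells exposed to compound for four days; 0% = vehicle DMSO and 100% = cell killing by high DMSO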); settings: HDN33 neuroblastoma cells, stronger effect = higher value
# [17] = ICB984 medulloblastoma cell growth inhibition, synergistic combos for chromothripsis tumors, cisplatin or BGB combos (AID 1671451; call rule not given here;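 further: cells exposed for 96 hours before readout; 0% = vehicle DMSO and 100% = killing by high DMSO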); settings: ICB984 medulloblastoma cells, drug combinations, stronger effect = higher value
# [18] = HTB85 osteosarcoma cell growth inhibition, synergistic combos for chromothripsis tumors, BGB or cisplatin IC20 combos (AID 1671453; in the data active means inhibition above about 80%;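 further: cells exposed for 96 hours before readout; 0% = vehicle DMSO and 100% = high DMSO killing control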); settings: HTB85 osteosarcoma cells, drug combinations, stronger effect = higher value
# [19] = MDA-MB-436 breast carcinoma cell growth inhibition, synergistic combos for chromothripsis tumors, BGB or cisplatin combos (AID 1671458; call rule not given here;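 further: cells exposed for 96 hours; 0% = vehicle DMSO and 100% = killing by high DMSO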); settings: MDA-MB-436 breast carcinoma growth inhibition, drug combinations, stronger effect = higher value
# [20] = measured here: epithelial PC-3E GFP cell survival
# [21] = measured here: mesenchymal TEM4-18 mCherry cell survival
# [22] = stronger effect = lower value, cell number ratio, induced over uninduced
# [23] = measured here: relative caspase fold change +Dox/-Dox
# [24] = measured here: total cells with miR-34 induction, stronger effect = lower value
# [25] = measured here: total cells without miR-34 induction
# [26] = MELAS cybrid survival, CellTiter-Glo 48 h, stronger effect = higher value
# [27] = Rieske KO mouse fibroblast survival, CellTiter-Glo 72 h
smiles,measurement,setting,value
O=C(O)[C@H](O)[C@@H](O)[C@H](O[C@@H]1O[C@H](CO)[C@H](O)[C@H](O)[C@H]1O)[C@H](O)CO,survival,[1],11.8 (inactive)
same,parasite load remaining,[2],68% (inactive) and 86.7% (inactive)
same,viability,[2],96.5% and 74.2%
same,nuclear beta-catenin stimulation,[3]; at 10 µM,-1.5% (inactive)
same,nuclear beta-catenin stimulation,"[3]; stimulation, at 2 µM",-0.6%
same,insulin secretion stimulation,[4],5.9% (inactive)
same,viability decrease,[5],94.4% (active)
same,tube area decrease,[6],-14.9% (inactive)
same,GLP1 secretion stimulation,[7],-3.6% (inactive)
same,inhibition of viability,[8],93% (active)
same,viability decrease (inhibition),[9],94% (active)
same,viability decrease (inhibition),[10],99.7% (active)
same,red/green cell ratio (normalised),[11],1.06 (inactive)
same,normalised cell number,[11]; [20],1.17
same,normalised cell number,[11]; [21],1.23
same,fold change,[12]; [22],0.847 (inactive)
same,fold change,[12]; [23],1.47
same,cell count,[12]; [24],8980
same,cell count,[12]; [25],10600
O=C(O)c1cc(=O)[nH]c(=O)[nH]1,nuclear beta-catenin stimulation,[3]; at 10 µM,2.7% (inactive)
same,nuclear beta-catenin stimulation,"[3]; stimulation, at 2 µM",1.2%
same,insulin secretion stimulation,[4],-0.7% (inactive)
same,viability decrease,[5],0.3% (inactive)
same,tube area decrease,[6],-4.9% (inactive)
same,GLP1 secretion stimulation,[7],2.6% (inactive)
same,inhibition of viability,[8],1.8% (inactive)
same,viability decrease (inhibition),[9],18.7% (inactive)
same,viability decrease (inhibition),[10],0.25% (inactive)
same,red/green cell ratio (normalised),[11],0.81 (inactive)
same,normalised cell number,[11]; [20],1.22
same,normalised cell number,[11]; [21],0.99
same,fold change,[12]; [22],0.909 (inactive) and 0.91 (inactive)
same,fold change,[12]; [23],0.683 and 0.794
same,cell count,[12]; [24],8860 and 8140
same,cell count,[12]; [25],9750 and 8950
same,z-score,[13]; [26],-0.414 (inactive)
same,z-score,[13]; [27],-0.146
same,remaining NAD,[14],10 nM (inactive)
same,inhibition,"[15]; at 0.5 µM, stronger effect = higher value",-14.8% (inactive) and 6.04% (inactive)
same,inhibition,"[15]; measured here: combination with BGB IC20, at 0.005 µM",-3.6% and -6.88%
same,inhibition,"[15]; measured here: combination with BGB IC40, at 0.005 µM",28.3% and -31.4%
same,inhibition,"[15]; measured here: combination with BGB IC40, at 0.05 µM",-7.85% and -7.79%
same,inhibition,"[15]; measured here: combination with cisplatin, at 0.5 µM, stronger effect = higher value",-24.1% and -4.55%
same,inhibition,"[15]; measured here: combination with cisplatin, at 5 µM, stronger effect = higher value",-5.53% and -40.7%
same,inhibition,"[16]; BGB combo, at 5 µM",13.5% and -51.1%
same,inhibition,[16]; at 0.5 µM,15.1% (inactive) and -24.6% (inactive)
same,inhibition,"[16]; cisplatin combo, at 5 µM",14.4% and -17.2%
same,inhibition,"[16]; measured here: with BGB IC20 combination, at 0.5 µM",10.5% and -14.2%
same,inhibition,"[16]; measured here: with cisplatin IC20 combination, at 0.5 µM",24.7% and -33.5%
same,inhibition,"[16]; single agent, at 5 µM",12.4% and -40.1%
same,inhibition,"[17]; BGB IC20 combo, at 0.005 µM",-7.3% and -18.5%
same,inhibition,"[17]; BGB IC40 combo, at 0.005 µM",-15.2% and -60.1%
same,inhibition,"[17]; BGB IC40 combo, at 0.05 µM",9.75% and -38.4%
same,inhibition,[17]; at 0.5 µM,7.77% (inactive) and -27.4% (inactive)
same,inhibition,"[17]; cisplatin combo, at 0.05 µM",9.75% and -43.9%
same,inhibition,"[17]; cisplatin combo, at 0.5 µM",-1.72% and -34.4%
same,inhibition,"[17]; cisplatin combo, at 5 µM",27.1% and -45.2%
same,inhibition,"[17]; measured here: 5 uM single agent, at 5 µM",8.32% and 10.3%
same,inhibition,[18]; at 0.5 µM,5.03% (inactive) and -15.1% (inactive)
same,inhibition,"[18]; measured here: with BGB IC20, at 0.5 µM",-2.41% and -19.2%
same,inhibition,"[18]; measured here: with BGB IC20, at 5 µM",15.1% and -5.19%
same,inhibition,"[18]; measured here: with cisplatin IC20, at 0.5 µM",6.2% and -21.8%
same,inhibition,"[18]; measured here: with cisplatin IC20, at 5 µM",13% and -19.1%
same,inhibition,"[18]; single agent, at 5 µM",16% and -13.4%
same,inhibition,[19]; at 0.5 µM,2.87% (inactive) and -29.1% (inactive)
same,inhibition,"[19]; measured here: BGB combination, at 0.5 µM",7.16% and -31.6%
same,inhibition,"[19]; measured here: BGB combination, at 5 µM",4.32% and -38.3%
same,inhibition,"[19]; measured here: cisplatin combination, at 0.5 µM",-8.53% and -32.8%
same,inhibition,"[19]; measured here: cisplatin combination, at 5 µM",21.8% and -35.6%
Clc1ccc(C(Cn2ccnc2)OCc2ccsc2Cl)c(Cl)c1 (stereo not given),parasite load remaining,[2],37.3% (inactive) and 6.58% (inactive)
same,viability,[2],97.8% and 62%
same,nuclear beta-catenin stimulation,[3]; at 10 µM,4.5% (inactive)
same,nuclear beta-catenin stimulation,"[3]; stimulation, at 2 µM",0.7%
same,insulin secretion stimulation,[4],0.9% (inactive)
same,viability decrease,[5],100% (active)
same,tube area decrease,[6],110% (active)
same,GLP1 secretion stimulation,[7],10.8% (inactive)
same,inhibition of viability,[8],100% (active)
same,viability decrease (inhibition),[9],123% (active)
same,viability decrease (inhibition),[10],103% (active)
same,red/green cell ratio (normalised),[11],1.15 (inactive)
same,normalised cell number,[11]; [20],0.85
same,normalised cell number,[11]; [21],0.97
same,fold change,[12]; [22],0.919 (inactive) and 0.86 (inactive) and 0.892 (inactive)
same,fold change,[12]; [23],0.876 and 3.84 and 1.06
same,cell count,[12]; [24],7290 and 10300 and 7120
same,cell count,[12]; [25],7930 and 12000 and 7980
same,z-score,[13]; [26],-0.0566 (inactive) and 0.885 (inactive) and 0.0763 (inactive)
same,z-score,[13]; [27],-0.152 and 0.306 and -0.538
same,remaining NAD,[14],10 nM (inactive)
